# Data: PubChem BioAssay AID1032 (The Scripps Research Institute Molecular Screening Center, 2008)
# Screen size: about 200,000 compounds; about 670 (0.34%) were called active. What follows is part of a selection rich in actives, with near analogues and random picks from the rest. Unmarked numbers belong to inactive results. Cut-off read from the data, not from the text of the source: active = activation above about 22%; inactive = the rest.
# Target: Peroxisome proliferator-activated receptor gamma (Homo sapiens) (UniProt P37231)
# Assay: compounds enhancing SRC-2 coactivator binding to PPARgamma – biochemical, HTS, primary screen (AID 1032);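 note: 0% = vehicle and 100% = reference agonist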
# Conditions: PPARgamma LBD-SRC-2 recruitment, at 8 µM, stronger effect = higher value
# Peroxisome proliferator-activated receptor gamma (Homo sapiens), sequence (P37231 whole entry, looked up): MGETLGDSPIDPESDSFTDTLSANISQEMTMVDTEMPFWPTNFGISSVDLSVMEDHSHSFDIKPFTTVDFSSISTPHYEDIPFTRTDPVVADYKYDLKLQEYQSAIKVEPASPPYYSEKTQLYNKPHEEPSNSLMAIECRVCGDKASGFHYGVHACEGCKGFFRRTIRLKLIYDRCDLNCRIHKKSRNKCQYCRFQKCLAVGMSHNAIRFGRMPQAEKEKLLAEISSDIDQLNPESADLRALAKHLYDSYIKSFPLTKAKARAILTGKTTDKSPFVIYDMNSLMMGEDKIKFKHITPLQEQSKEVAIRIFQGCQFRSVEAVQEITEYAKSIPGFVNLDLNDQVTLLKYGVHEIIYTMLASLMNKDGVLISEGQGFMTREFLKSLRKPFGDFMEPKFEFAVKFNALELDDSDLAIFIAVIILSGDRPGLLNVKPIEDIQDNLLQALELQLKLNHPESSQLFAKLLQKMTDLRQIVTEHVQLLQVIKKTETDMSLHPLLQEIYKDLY
row,SMILES,activation
1,O=C(Nc1ccc2cn[nH]c2c1)c1ccc(S(=O)(=O)N2CCOCC2)cc1,3.19%
2,CCN(/N=C/c1ccccc1)c1cc(=O)n(C)c(=O)[nH]1,-3.6%
3,COC(=O)CSc1nccc(-c2cccs2)n1,0.01%
4,COc1ccc(N(CC(=O)NC2CCCC2)C(=O)CS(=O)CC(=O)Nc2ccc3c(c2)OCO3)cc1 (centres undefined),-7.54%
5,CCC(c1nnnn1C1CCCC1)N(Cc1cccs1)Cc1cc2cccc(C)c2[nH]c1=O (centres undefined),7.3%
6,COCCN(C(=O)CCC(=O)Nc1nccs1)C(C(=O)NC(C)(C)C)c1ccc(Cl)cc1 (centres undefined),5.4%
7,COc1ccc(O[C@H]2C=C[C@@H](c3ccccc3)O[C@@H]2CO/N=C/C[C@@H]2C=C[C@H](OC(C)=O)[C@@H](COC(C)=O)O2)cc1,1.19%
8,Cn1c(CO)cnc1SCc1ccccc1,5.35%
9,Cc1cc(C)c2nc(N3CCCC3)c(C#N)cc2c1,1.23%
10,COc1cc2c(cc1OC)CC1(CCCCC1)N=C2,0.25%
11,CC(C)CNC(=O)COC(=O)c1ccccc1OCC(=O)Nc1ccc(Br)cc1,23.8% (active)
12,COc1cc(OC)nc(N/N=C(\c2ccccc2)c2ccncc2)n1,-0.95%
13,NC(=NC(=O)c1ccccc1)N1CCOCC1,11.2%
14,CN1CCN(S(=O)(=O)c2ccc(NC(=S)NC(=O)C3CC3)cc2)CC1,5.04%
15,S=c1[nH]cc(-c2ccc(Cl)cc2)n1-c1ccccc1,0.94%
16,CC(=O)NC1C(OCc2ccccc2)OC(COC(C)=O)C(OC(C)=O)C1OC(C)=O (centres undefined),4.63%
17,CCN(CC)CCCNC(=O)CCc1ccccc1,9.5%
18,Cc1cccc2cc(CN(Cc3cccs3)C(c3nnnn3C3CCCC3)C(C)C)c(=O)[nH]c12 (centres undefined),2.09%
19,CCOC(=O)c1c(NC(=O)CNC2CCCc3ccccc32)sc(C(N)=O)c1C (centres undefined),19.8%
20,Cc1ccccc1-c1n[nH]c(=S)n1/N=C/c1ccc(-c2ccccc2Br)o1,40.9% (active)
21,NC(=O)COc1ccc(C23CC4CC(CC(C4)C2)C3)cc1,13.6%
22,COc1cc(/C=C(/NC(=O)c2ccc(Cl)cc2Cl)C(=O)O)cc(OC)c1OC,11.2%
23,Cc1cccc(C(=O)OCC(=O)NCC(C)C)c1O,1.94%
24,CC(C(=O)N=Nc1c(O)n(C)c2ccc(Br)cc12)n1cnc2ccccc2c1=O (centres undefined),2.86%

row,SMILES,activation
1,N#Cc1ccsc1NC(=O)CN1CCN(S(=O)(=O)c2cc(Cl)ccc2Cl)CC1,0.56%
2,CC(=O)N/N=C(\C)c1ccc(Br)cc1Br,-4.44%
3,CCc1c(-c2ccccc2)nc(N)c(C#N)c1-c1cccs1,23.2% (active)
4,CCCOc1ccc(C2C(C(=O)c3ccc(C)o3)=C(O)C(=O)N2CCCn2ccnc2)cc1 (centres undefined),22.1% (active)
5,COc1ccc(-c2nnco2)cc1OC,-1.39%
6,CC(=O)c1ccc(S(=O)(=O)N2CCN(c3nc4c(C)c(C)ccc4cc3C#N)CC2)cc1,32% (active)
7,CN(C)c1nccc(NCc2ccccc2)c1C#N,9.56%
8,CCOC(=O)c1[nH]ncc1CN1CCCC(C(=O)c2ccc(OC)cc2C)C1 (centres undefined),-2.32%
9,CCn1cc(CNC(=O)c2cc([N+](=O)[O-])c(C)c([N+](=O)[O-])c2)cn1,-6.4%
10,C=CCNC(=O)CSc1nc2sc(C)c(C)c2c(=O)[nH]1,6.77%
11,Cc1cccc(OCc2ccc(C(=O)Nc3ccc(F)cc3)cc2)c1,-0.72%
12,CC(C)NC(=O)CSc1ccccc1C(=O)NCc1ccc2c(c1)OCO2,-4.93%
13,Cc1nccn1CCC1CCCCN1C(=O)CCc1nnc(-c2ccsc2)o1 (centres undefined),-4.68%
14,O=C(Nc1ccccc1F)c1ccc(Cn2cc(Br)cn2)cc1,-1.02%
15,CCc1cccc(OC2OC(CO)C(O)C(O)C2NC(C)=O)c1 (centres undefined),9.45%
16,CCOC(=O)C1CCN(C(=O)CSc2cc(=O)n(C)c3ccccc23)CC1,56.4% (active)
17,Cc1ccc(NC(=O)c2ccc(Oc3ncccn3)cc2)cc1,3.49%
18,COc1cc(SC#N)ccc1N=Cc1c(C)[nH]n(-c2ccc(C)cc2)c1=O,27.6% (active)
19,O=C(Nc1ccc(Cl)cc1)C1c2cccc[n+]2CC(=O)N1Cc1ccc2c(c1)OCO2 (centres undefined),-2.95%
20,Cc1ccccc1Cn1nc(C)c(NC(=O)C(F)(F)F)c1C,-0.15%
21,CCN(CCCNC(=O)CSc1cc(=O)n(C)c2cc(Cl)ccc12)Cc1ccccc1,26.1% (active)
22,C/C(=N\Nc1ccc([N+](=O)[O-])cc1)c1ccc(-n2nncc2C(C)(C)C)cc1,-9.74%
23,CN(C)c1ccc(N/C=C/C(=O)C(F)(F)F)cc1,39.6% (active)
24,Cc1c(-c2ccccc2)nc(N)c(C#N)c1-c1cccs1,6.63%

row,SMILES,activation
1,CC(=O)NC(Cc1ccc(F)c(F)c1)C(=O)NC1CCN(C(=O)c2ccc(C)cc2)CC1 (centres undefined),-0.89%
2,c1ccc(COc2nsnc2N2CCOCC2)cc1,7.85%
3,COc1ccc(/C(O)=C2/C(=O)C(=O)N(c3nc(C)c(C)s3)C2c2ccco2)cc1 (centres undefined),22.7% (active)
4,COc1cccc(/C=C2\SC(=N)N(c3ccc(F)cc3)C2=O)c1,3.36%
5,O=C(/C=C/Nc1ccccc1OC(F)(F)F)C(F)(F)F,1.89%
6,Cc1cc(C(=O)CC#N)c(C)n1-c1c(C)n(C)n(-c2ccccc2)c1=O,3.36%
7,O=c1c2ccccc2c(-c2ccccc2)nn1Cc1ccccc1,-3.47%
8,CC1CCN(C(=S)NC2CC3CCC2C3)CC1 (centres undefined),-1.7%
9,COc1ccc2c(Cl)c(C(=O)NCc3ccco3)sc2c1,4.82%
10,C=CCn1c(-c2sc(-c3ccccc3)nc2C)n[nH]c1=S,7.03%
11,CCn1c(SCc2cc(=O)n3ccsc3n2)nc2ccccc21,2.48%
12,Oc1ccccc1N1CCN(C(=S)NCc2ccccc2)CC1,6.1%
13,CCC(C)(C)NC(=O)C(c1cccc(OC)c1OC)N(CC(C)C)C(=O)CCC(=O)Nc1cc(C)on1 (centres undefined),7.07%
14,CCOC(=O)N/N=C/c1cccnc1,3.1%
15,CC1=NCCN1S(=O)(=O)c1cccc([N+](=O)[O-])c1,0.1%
16,O=C(CSCc1ccc(Cl)cc1)N1CCCCC1,7.59%
17,CCCC/S(C)=N/S(=O)(=O)c1ccc(C)cc1 (centres undefined),4.28%
18,CCN(CC)CCCNC(=O)c1cc(-c2cccc(Cl)c2)on1,0.37%
19,O=C(CNC(=O)COc1ccccc1)NCCc1ccccn1,-3%
20,O=C(O)Cc1sc(-c2ccc(C(=O)O)cc2)nc1-c1ccccc1,10.9%
21,COc1cccc2c1OCC(CN1CCN(C3CCCCC3)C(CCO)C1)=C2 (centres undefined),1.05%
22,Cn1ccc(=NC=C(C#N)C#N)c2ccccc21,-3.24%
23,COc1cccc(-n2c(=O)c3c(C)c(C(=O)N(C)C)sc3n(CC(=O)NCCc3ccc(OC)c(OC)c3)c2=O)c1,9.15%
24,O=C(/C=C/c1ccc(Cl)cc1Cl)NCc1ccco1,-0.42%

row,SMILES,activation
1,C#CCOCCOCCOCCNc1nc(N2CCN(C(=O)C(Cc3ccc(O)cc3)n3cc(C(N)CC(C)C)nn3)CC2)nc(N2CCN(C(=O)C(Cc3ccc(O)cc3)n3cc(C(N)C(C)CC)nn3)CC2)n1 (centres undefined),-8.91%
2,CCn1c(=O)cc(SCC(=O)NCc2ccc3c(c2)OCO3)c2ccccc21,36% (active)
3,O=C(CSc1c2c(nc3ccc(Cl)cc13)CCCC2)NCc1ccco1,30.9% (active)
4,COc1cc2c(cc1OC)C(C(C)C)=NC(C)(C)C2,4.08%
5,c1ccc2sc(NN=C3CCCC3)nc2c1,-0.8%
6,O=C(CSc1nc2c(cnn2-c2ccc(F)cc2)c(=O)[nH]1)N1CCCCCC1,5.39%
7,CN1CCC(=NNC(=O)CN(c2cccc(Cl)c2)S(C)(=O)=O)CC1,10.8%
8,CNC(=O)c1ccsc1NC(=O)c1ccc(S(=O)(=O)N2CCOCC2)cc1,14.3%
9,CC(C(=O)N1CCOCC1)N1c2cccc3cccc(c23)S1(=O)=O (centres undefined),28.1% (active)
10,NS(=O)(=O)c1ccc(CCNC(=S)Nc2ccc(S(N)(=O)=O)cc2)cc1,4.85%
11,Cc1nc2ccccc2n1CC(=O)N/N=C/c1cccnc1,2.27%
12,Cn1c(-c2sccc2OCc2cccc(C(F)(F)F)c2)n[nH]c1=S,3.72%
13,CC1=C(C)C(=O)OC(C(C)C2CCC3C4CC=C5CC(OC6OC(COC7OC(CO)C(O)C(O)C7O)C(O)C(O)C6O)CC(O)C5(C)C4CCC23C)C1 (centres undefined),-5.38%
14,Cc1ccc(S(=O)(=O)c2ccc(Cl)cc2)cc1S(=O)(=O)NC(C(=O)O)C(C)C (centres undefined),-4.99%
15,COc1cc(C2C(C(=O)c3ccc(C)o3)=C(O)C(=O)N2Cc2cccnc2)ccc1O (centres undefined),-1.47%
16,COCCNC(=O)c1ccc(N2CCC3(CC2)OCCO3)c([N+](=O)[O-])c1,-6.47%
17,NC(=O)CSc1oc(-c2cccs2)nc1S(=O)(=O)c1ccccc1,36.9% (active)
18,Cc1cc(C)nc(NC(=O)c2cccc([N+](=O)[O-])c2)c1,-5.12%
19,CCSc1ccccc1C(=O)Nc1ccc2c(c1)OCO2,2.54%
20,COc1ccccc1C1/C(=C(/O)c2ccc(C)cc2)C(=O)C(=O)N1Cc1ccco1 (centres undefined),-3.88%
21,O=C(Nc1ccc([N+](=O)[O-])cc1)C1CC12CCC2 (centres undefined),18.1%
22,O=C(C1CCCO1)N1CCN(C(=S)Nc2cccc(Cl)c2)CC1 (centres undefined),-4.23%
